Sampled rows, rich in hits. Any-hit rate of the full collection: about 8.1%.
MCF10A rerep = DNA re-replication induction in MCF 10a cells; MCF 10A DNA re-replication, Hoechst nuclear intensity, 48 h; Potency, µM (highest dose often 46.1 µM), for the others: top-dose activity, positive = re-replication, hits mostly activators; hit rate 2.9% among 350,000; note: % of control where 0% means no effect; nearly all actives have a fitted effect of over 50% in size
ELG1 repair inh = ELG1-dependent DNA repair inhibition; HEK293T ELG1-luciferase reporter, luminescence, 16 h; DNA damage induced by 5-fluorouridine; Potency, µM (highest dose often 46.1 µM), without a hit: at the top dose activity change, negative = inhibition, usual class: inhibitors; hit rate 2.3% among 330,000; note: % is set by controls: 0 for no effect and ±100 for the full control effect; nearly all actives have a fitted effect of over 55% in size
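Luminescence from the luciferase reporter, measured 30 min after ONE-Glo reagent at room temperature, was the read-out. Beforehand, 2,000 cells per well were exposed for 16 hr at 37 °C to 5-fluorouridine together with compound or vehicle.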
KB-3-1 tox = kills parental KB-3-1 adenocarcinoma cells; KB-3-1 viability, CellTiter-Glo ATP luminescence, 72 h; Potency, µM (top dose mostly 46.1 µM), actives largely listed as cytotoxic; hit rate 1.4% among 400,000; AID 1347075; note: % is set by controls: 0 for no effect and ±100 for the full control effect; nearly all actives have a fitted effect of over 60% in size
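KB-3-1 parental drug-naive adenocarcinoma cells in DMEM/10% FBS, incubated 72 h at 37 C with pin-transferred compounds across a concentration series. Viability by CellTiter-Glo luminescence; concentration-response curves fitted after normalization.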
SW480 rereplic = induces DNA re-replication in SW480 colon adenocarcinoma cells; hit rate 1.8% among 340,000; AID 624297; SW480 DNA re-replication, Hoechst DNA content imaging, 48 h; Potency, µM (top dose mostly 46.1 µM), inactives show at the highest dose re-replication activation, usual class: activators; note: % of control where 0% means no effect; nearly all actives have a fitted effect of over 55% in size
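DNA re-replication was detected as more nuclei of elevated Hoechst intensity after 48 hr exposure to compound (23 nL pinned per well of 250 cells).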
KB-V1 MDR tox = kills drug-selected multidrug resistant KB-V1 cells | KB-V1 MDR cells viability, CellTiter-Glo, 72 h | Potency, µM (series often up to 46.1 µM), actives largely listed as cytotoxic | hit rate 3.4% among 400,000 | AID 1347076; note: % is set by controls: 0 for no effect and ±100 for the full control effect; nearly all actives have a fitted effect of over 60% in size
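Cytotoxicity via CellTiter-Glo luminescence after 72 h compound exposure at 37 degrees C. Cells: drug-selected KB-V1 line, DMEM phenol-red free plus 10% FBS. Compounds tested at multiple concentrations; normalized data fitted to concentration-effect curves.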
The depositor's hits bear a star; i = inactive; ? = inconclusive; nt = not tested or not shown; ! = repeats disagree; [ ] = remark or other dose. Calls come from the whole dose curve; as a rule, active = well fitted curve in the direction sought with a large enough effect; inconclusive = small, poorly fitted or top-dose-only effect, or another doubt; inactive = no such curve, though single readings can be large; an effect the other way counts as inactive or inconclusive. Potency is the fitted concentration of half-maximal effect.

SMILES	MCF10A rerep	ELG1 repair inh	KB-3-1 tox	SW480 rereplic	KB-V1 MDR tox
CCCCN1C(=O)NC(=O)C2(Cc3c(nc4c(C)cccn4c3=O)N3CCc4ccccc4C32)C1=O (configuration not stated)	?	21µM*	i	?	15µM*
O=C(COc1ccc(S(=O)(=O)N2CCOCC2)cc1)N1CCN(Cc2ccc3c(c2)OCO3)CC1	22%	?	i	-14%	16µM*
CCN(CC)c1ccc(N=Cc2c(O)n(CCc3ccc(OC)c(OC)c3)c(=O)[nH]c2=O)cc1	?	2.6µM*	?	?	16µM*
COCC(C)N(C(=O)CCl)c1c(C)csc1C (configuration not stated)	1%	nt	nt	-1%	nt
CCC1(c2ccccc2)CCC(=O)NC1=O (configuration not stated)	7%	nt	nt	-2%	nt
CCC(=Nc1cc(OC)ccc1OC)c1c(O)[nH]c(=O)[nH]c1=O	16%	6%	5.8µM*	2%	2.6µM*
CNc1ccc2nc3ccccc3[n+](C)c2c1	1%	1.6µM*	i	?	?
CCOC(=O)c1c(N)n(CCN2CCCCC2)c2nc3ccccc3nc12	?	?	i	19%	i
CCCCn1c(O)c(C(=O)/C=C/c2c[nH]c3ccccc23)c(=O)[nH]c1=O	18µM*	?	i	?	i
CN(Cc1cccc(-c2ccncc2)c1)C(=O)Oc1ccccc1Cc1ccccc1	nt	nt	15µM*	nt	?
CN(C)c1ccc(C(=O)c2ccc(N(C)C)cc2)cc1	6.5µM*	?	?	5.2µM*	?
O=C(/C=C/c1c[nH]c2ccccc12)c1c(O)n(CCc2ccccc2)c(=O)[nH]c1=O	16µM*	?	i	18µM*	?
COc1cc2c(cc1O)C[C@H]1c3c(cc(O)c(OC)c3-2)CCN1C	?	?	i	-12%	i
CC1CN(C)C(C)(C)CC1(O)c1ccccc1 (configuration not stated)	16µM*	6%	i	?	i
NC(=O)c1sc2nc3c(c(-c4cccs4)c2c1N)CCCC3	?	2.3µM*	nt	-422%	nt
C=Cc1ccc(Cn2c(C)c(CNCCc3cc(OC)ccc3OC)c(C(=O)O)c2C)cc1	nt	nt	i	nt	i
O=C1c2ccccc2-c2cccc3cccc1c23	8%	nt	i	-8%	i
NNc1ccccc1	1%	nt	nt	0%	nt
CC(=O)OC(C)(C)/C=C/C(=O)[C@](C)(O)C1[C@H](O)C[C@@]2(C)C3CC=C4C(C[C@H](O)C(=O)C4(C)C)[C@]3(C)C(=O)C[C@]12C (some centres not stated)	?	?	0.037µM*	?	0.92µM*
NCC(=O)c1ccc(Br)cc1	nt	nt	i	nt	i
Cc1ccc(N2C(=O)NC(=O)/C(=C/C=C/c3ccco3)C2=O)cc1	9.2µM*	?	?	16µM*	18µM*
CC(C)(O)/C=C/C(=O)[C@](C)(O)C1[C@H](O)C[C@@]2(C)C3CC=C4C(C=C(O[C@@H]5O[C@H](CO)[C@@H](O)[C@H](O)[C@H]5O)C(=O)C4(C)C)[C@]3(C)C(=O)C[C@]12C (some centres not stated)	3%	?	i	12%	?
O=[N+]([O-])c1ccc(N2CCNCC2)c(Cl)c1	7.3µM*	-10%	i	-4%	?
CNC(=O)COC(=O)c1ccc(-c2nc3ccccc3s2)s1	-8%	?	?	0%	?
CN(CCc1ccccc1)C(=O)c1ccc(NC(=O)Cc2cccc([N+](=O)[O-])c2)cc1	10%	?	?	-10%	i
SMILES	MCF10A rerep	ELG1 repair inh	KB-3-1 tox	SW480 rereplic	KB-V1 MDR tox
CCOC(=O)c1ccc(-[n+]2c(-c3ccccc3)cc(-c3ccccc3)cc2-c2ccccc2)cc1	?	?	i	?	i
Cc1ccccc1NP(=O)(Oc1ccccc1F)Oc1ccccc1F	4%	23µM*	i	-4%	i
O=C(c1ccc(N2CCCCCC2)c([N+](=O)[O-])c1)N1CCC2(CC1)OCCO2	23µM*	?	i	17%	?
O=C1NCCOC(=O)[C@@H](Cc2ccc(F)cc2)CC/C=C/C[C@@H]1CC(=O)N(CCO)Cc1ccccc1	5%	-22%	i	-10%	?
COc1ccc(NC(=O)CCCn2c(=O)oc3ccccc32)cc1Cl	3%	?	i	-11%	i
O=Cc1ccco1	-1%	nt	nt	-1%	nt
O=C(COC(=O)Cc1ccccc1)Nc1cc(S(=O)(=O)N2CCCCC2)ccc1Cl	1%	8%	i	-4%	i
CC(=NCc1cccnc1)c1c(O)n(C2CCCCC2)c(=O)[nH]c1=O	12%	-10%	i	1%	18µM*
CCOC(=O)[C@]12Cc3cc(OC)c(OC)cc3[C@H]1N(Cc1ccccc1)C(=O)c1ccccc12	11%	nt	i	-4%	?
O=C1NC(=O)N(c2ccccc2F)C(=O)/C1=C/c1cn(CC(=O)N2CCOCC2)c2ccccc12	21µM*	?	i	6%	i
ClCCN(CCCl)c1ccc(-n2cnc3c(Cl)ncnc32)cc1	2.9µM*	nt	?	8.2µM*	i
COc1ccc(-c2nc3ccccc3c(=O)n2-c2ccc(OC)cc2)cc1	22%	-22%	i	-8%	i
Cc1cnn(-c2cc(Oc3ccccc3)ncn2)c1	-4%	?	i	-3%	i
Cc1cccc(C2=NCC(=O)N(CC(=O)NCc3ccco3)c3sc4c(c32)CCCC4)c1	-1%	?	i	1%	23µM*
O=C(Cc1ccccc1)OCCN1CCOCC1	4%	0%	i	-1%	i
O=C1NC(=O)N(Cc2ccc(F)cc2)C(=O)/C1=C\C=C\c1ccco1	3.7µM*	?	?	8.2µM*	?
COCCCn1c(N)c(C(=O)NCc2ccco2)c2nc3ccccc3nc21	16µM*	?	i	18µM*	i
COc1ccc(NC(=O)c2ccc(COCC(F)(F)C(F)F)cc2)cc1	1%	?	i	-4%	?
COC(=O)[C@@]12CCCCN1[C@H](c1ccc(-c3ccc(Cl)c(Cl)c3)c(OC)c1)[C@H]1C(=O)N(C)C(=O)[C@H]12	-14%	-28%	i	-5%	i

Assay outcomes: PubChem BioAssay, National Center for Advancing Translational Sciences (NCATS)
